Screening results (PubChem BioAssay)
Compounds with a hit are over-represented: about 12% of the library has one in this group of screens.
Sm TGR block – inhibitors of Schistosoma mansoni thioredoxin glutathione reductase | Potency, µM (highest dose often 114 µM), for inactives: at the top dose activity change, negative = inhibition, hits mostly inhibitors | 360,000 compounds, 3% hits | Q962Y6 | AID 485364 | purified TGR, DTNB reduction, TNB absorbance 405 nm; active = well fitted inhibition curve with a large enough effect; inconclusive = small, poorly fitted or top-dose-only effect; inactive = no such curve, though single readings can be large or run the other way; note: potency is the fitted concentration of half-maximal effect; % is set by controls: 0 for no effect and ±100 for the full control effect; nearly all actives have a fitted effect of over 60% in size
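Kinetic colorimetric format: TGR-catalysed, NADPH-driven DTNB reduction monitored via TNB absorbance. Enzyme dispensed at 20 nM; compound exposure 15 min at room temperature before reaction start.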
FMDV inh – blocks foot and mouth disease virus. AID 1159524. Potency, µM (top dose mostly 57.9 µM), without a hit: at the top dose activity change, negative = inhibition, usual class: inhibitors. 410,000 compounds, 1.2% hits. FMDV antiviral cell-based qHTS; calls by dose curve; tested in HEK293T cells; note: read-out not given here; potency is the fitted concentration of half-maximal effect; % is set by controls: 0 for no effect and ±100 for the full control effect; nearly all actives have a fitted effect of over 45% in size
Shiga toxin inh – inhibitors of Shiga toxin in Vero cells; Vero cells, Shiga toxin protein synthesis inhibition reporter; inhibition, % at 38.7 µM; 290,000 compounds, 9.2% hits; AID 2315; in the data active = inhibition mostly above about 28%, no sharp cut-off; inactive = mostly below about 43%; note: 0% is about no effect
Cycloheximide cs – affects cycloheximide protein synthesis inhibition readout, counter-screen | cell reporter, cycloheximide protein synthesis inhibition counterscreen | max response, % | 300,000 compounds, 12% hits | AID 2314; in the data active = max response mostly above about 13%, no sharp cut-off; inactive = mostly below about 14%; note: read at 38.3 µM for the half of the compounds with a filed dose; 0% is about no effect
* marks the source's active call; other numbers are inactive results.

For CC(C)(C)N1C(=O)c2ccc(C(=O)Nc3ccc(O)cc3)cc2C1=O the results were Sm TGR block -0.6%, FMDV inh inconclusive, Shiga toxin inh 45.6* and Cycloheximide cs 23.3*.
For C#CCOCCOCCOCCNc1nc(N2CCN(C(=O)CCCCCCCCCCNC(=O)Cn3cc(C[C@@H](C)O)nn3)CC2)nc(N2CCN(C(=O)CCCCCCCCCCNC(=O)[C@@H]([C@H](C)CC)n3cc(CCCCCN)nn3)CC2)n1 the results were Sm TGR block -16.4% and FMDV inh 35.5µM*.
For CN1CCc2c(sc3c2C(=O)NC(/C=C\c2ccccc2)N3)C1 (stereo not given) the results were Sm TGR block 10µM*, FMDV inh -16.0%, Shiga toxin inh 28.3 and Cycloheximide cs -3.1.
Screening CCN(CC)CCCN1C(=O)C(=O)/C(=C(/O)c2ccc3c(c2)OCCO3)C1c1ccco1 (stereo not given) returned Sm TGR block inconclusive, FMDV inh 50.9%, Shiga toxin inh 45.3 and Cycloheximide cs 46.5*.
COc1ccc(NC(=O)c2ccccc2O)c(OC)c1 was read as Sm TGR block -3.6%, FMDV inh 58.5%, Shiga toxin inh 87.6* and Cycloheximide cs 51.2*.
`CCOc1ccc(CNC(=O)c2ccc3nc(CC)c(CC)nc3c2)cc1` gave Sm TGR block -1.5% and FMDV inh 4.0%.
For c1ccn2cc(-c3ccc4c(c3)OCO4)cc2c1 the results were Sm TGR block 44.7µM*, FMDV inh 45.2%, Shiga toxin inh 48.4 and Cycloheximide cs 8.3.
COCC(C)N=C1NN=C(c2cc(C)n(Cc3ccccc3Cl)c2C)CS1 (stereo not given) was read as Sm TGR block -27.2%, FMDV inh -21.4%, Shiga toxin inh 107.6* and Cycloheximide cs 55.0*.
`CCN(C(=O)CSc1nc(-c2ccccc2)no1)c1cccc(C)c1` gave Sm TGR block -23.6% and FMDV inh inconclusive.
`CCOC(=O)c1c(S(=O)(=O)N2CCCC(C(=O)Nc3cccc(CC)c3)C2)c(C)n(CC)c1C` (stereo not given) gave Sm TGR block -5.4% and FMDV inh -12.9%.
CC(=O)Nc1sc2c(c1C#N)CCCC2 was read as Sm TGR block -4.2%, FMDV inh 37.7%, Shiga toxin inh 0.9 and Cycloheximide cs 3.9.
`Cc1ccc(S(=O)(=O)Nc2cc3c(cc2NCc2ccccc2)n(C)c(=O)n3C)c(C)c1` gave Sm TGR block 5.1% and FMDV inh 8.1%.
Cc1ccccc1C(=O)Nc1ccc2nc(SCC(=O)N3CCc4ccccc43)sc2c1 was read as Sm TGR block 6.9% and FMDV inh -12.8%.
Screening COCC(=O)N(Cc1cc2ccc(C)cc2[nH]c1=O)c1ccc(OC)cc1 returned Sm TGR block 4.4%, FMDV inh -0.3%, Shiga toxin inh -6.6 and Cycloheximide cs -5.3.
`COc1ccc(C=NNC(=O)CCCCC(=O)NN=Cc2ccc(OC)cc2)cc1` gave FMDV inh 7.7%.
`Cc1ccc(-c2nc(NCC3CCCO3)sc2C)cc1` (stereo not given) gave Sm TGR block -34.9%, FMDV inh 61.9%, Shiga toxin inh 68.8* and Cycloheximide cs 32.3*.
`O=C(Nc1cccc(Cl)c1)c1ccc(OC(=S)N2CCOCC2)cc1` gave Sm TGR block -0.7%, FMDV inh 8.7%, Shiga toxin inh 103.3* and Cycloheximide cs 38.9*.
`Nc1cc(Cl)nc(N/N=C/c2c(O)ccc3ccccc23)n1` gave Sm TGR block -0.1%, FMDV inh -8.5%, Shiga toxin inh 116.4* and Cycloheximide cs 26.3*.
For C=C1C(=O)O[C@H]2[C@H]1[C@@H](O)CC(=C)[C@@H]1CC(=O)[C@@H](C)[C@H]21 the results were Sm TGR block 22.4µM*, FMDV inh 22.4µM*, Shiga toxin inh 36.0* and Cycloheximide cs 31.7*.
Cc1ccccc1NC(=O)Cn1c(=O)n(CCC(=O)N2CCc3ccccc3C2)c(=O)c2ccccc21 was read as Sm TGR block -1.4% and FMDV inh 12.4%.
For COc1ccc(C)cc1Nc1n[n+](-c2ccccc2)c(-c2ccc(SC)cc2)s1 the results were Sm TGR block 14.2%, FMDV inh 4.0%, Shiga toxin inh 51.5* and Cycloheximide cs 41.8*.
For Cc1ccc2oc3c(c(=O)c2c1)C(c1cccc(O)c1)N(CCCN1CCOCC1)C3=O (stereo not given) the results were Sm TGR block 0.7% and FMDV inh -14.9%.
O=C(Nc1ccc(F)cc1)N1CCCCCC1 was read as Sm TGR block -12.6%, FMDV inh 38.9%, Shiga toxin inh 31.5* and Cycloheximide cs 14.7*.
Screening COCC1CCCN(Cc2ccc3c(c2)CN(C(=O)c2cn4ccc(C)cc4n2)CCO3)C1 (stereo not given) returned FMDV inh -4.1%.
`COc1ccc(N2C(=O)CC(Sc3n[nH]c(-c4cccc(C)c4)n3)C2=O)cc1` (stereo not given) gave Sm TGR block 0.316µM*, FMDV inh -7.4%, Shiga toxin inh 23.7 and Cycloheximide cs 5.3.
`Cc1ccc(C2/C(=C(\O)c3c(C)nc4ccccn34)C(=O)C(=O)N2CCN(C)C)o1` (stereo not given) gave Sm TGR block 31.6µM*, FMDV inh -3.9%, Shiga toxin inh 9.9 and Cycloheximide cs -2.4.
`CN(CC(=O)Nc1ccc(N2CCOCC2)cc1)C(=O)CCc1ccccc1Cl` gave Sm TGR block 35.5µM* and FMDV inh 1.7%.
Screening COc1cc(CNc2ccc(N3CCN(C(C)=O)CC3)cc2)ccc1OCc1ccc(F)cc1 returned FMDV inh -16.1%, Shiga toxin inh 74.7* and Cycloheximide cs 24.7*.
`O=C(O)c1cc(N/N=C/c2c(O)ccc3ccccc23)ccc1Cl` gave Sm TGR block inconclusive, FMDV inh -21.5%, Shiga toxin inh 160.1* and Cycloheximide cs 63.4*.
For O=C1OC2(c3cc(I)c(O)c(I)c3Oc3c2cc(I)c(O)c3I)c2c(Cl)c(Cl)c(Cl)c(Cl)c21 the results were Shiga toxin inh -14.7 and Cycloheximide cs -7.0.
`O=C(CCC(=O)N1CCOc2ccccc21)NC1CCCCCC1` gave Sm TGR block -13.9%, FMDV inh 7.3%, Shiga toxin inh 12.6 and Cycloheximide cs 6.6*.
Screening CCCSc1nc(O)c(C2OC(=O)c3c2ccc(OC)c3OC)c(=O)n1-c1ccccc1 (stereo not given) returned Sm TGR block 11.2µM*, FMDV inh -17.2%, Shiga toxin inh -4.8 and Cycloheximide cs -2.1.
Screening COc1ccccc1NC(=O)c1sc2nc(-c3cc4cc(Cl)ccc4oc3=O)[nH]c(=O)c2c1C returned Sm TGR block -12.8% and FMDV inh -6.4%.
For CCOC(=O)c1c(NC(=O)c2cc3nc(-c4ccccc4)cc(C(F)(F)F)n3n2)sc2c1CCC(C)C2 (stereo not given) the results were Sm TGR block 0.9% and FMDV inh 3.0%.
Screening COc1ccc(-n2nc3cc(C)c(NC(=O)c4ccc(-c5ccc(Br)cc5)o4)cc3n2)cc1 returned Sm TGR block -11.6% and FMDV inh 45.8%.
Screening O/N=C1/CC/C(=N\O)c2nn(-c3ccccc3)nc21 returned Sm TGR block 2.6%, FMDV inh 13.1%, Shiga toxin inh 36.0 and Cycloheximide cs 31.3*.
For O=C(CSc1ccc(Cl)cc1)Nc1ccc(N2CCN(c3ccccc3)CC2)c(F)c1 the results were Sm TGR block 17.2%, FMDV inh -7.6%, Shiga toxin inh -10.0 and Cycloheximide cs -1.9.
For CC1=C(C(=O)Nc2cccc(Cl)c2)C2(CCCCCC2)OC1=O the results were Sm TGR block -9.0% and FMDV inh -4.0%.
